# Screens as filed in PubChem BioAssay.
# Rows were chosen to be rich in hits. Some 1.3% of all compounds tested hit in one or more screens of this group.
# LANA DNA inh: inhibitors of KSHV C-LANA binding to DNA, primary screen, biochemical, fluorescence polarization, FAM-LBS DNA, MBP-C-LANA, single point. AID 504423, 2011. inhibition, % at 9 µM. actives 0.078% (n = 340,000);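 active = highest replicate inhibition at or above 60% at 9 µM, even if other replicates fall short; inactive = all replicates below 60% inhibition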;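 note: 0% = neutral control wells and 100% = 4 µM acridine orange control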
# LANA-H2A inh: blockers of LANA interaction with H2A/H2B – biochemical, FP readout, HTS, primary screen; Protein LANA1 (Human herpesvirus 8 type P (isolate GK18)), Q9QR71; cell-free LANA-H2A/H2B peptide, fluorescence polarization; inhibition, % (test concentration not listed); actives 0.6% (n = 320,000); AID 2629, 2010; in the data active = inhibition mostly above about 10%, no sharp cut-off; inactive = mostly below about 6.7%
# E coli Lon inh: inhibitors of E. coli Lon protease, primary screen, biochemical, fluorescence polarization; P0A9M0; purified E. coli Lon protease; inhibition, % at 7.94 µM; actives 0.42% (n = 360,000); AID 602123, 2011; in the data active = inhibition above about 13%, passing the limit was not always enough;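 note: 0% = enzyme with probe and DMSO and 100% = no enzyme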
# RTF Ca sens inh: cardiac RTF calcium sensitivity inhibitors, primary screen, biochemical, IANBD-TnC fluorescence, EC70 calcium; Troponin I, cardiac muscle (Homo sapiens) + Troponin T, cardiac muscle (Homo sapiens) + …; IANBD-labeled cardiac RTF, Ca2+ fluorescence; inhibition, % at 7.15 µM; actives 0.12% (n = 340,000); AID 493244, 2011;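 active = inhibition above the mean inhibition of all tested compounds plus 3 SD, cut at about 17% in these data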;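 note: assay run at fixed EC70 calcium of 1.6 mM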
# RTF Ca sens act: cardiac RTF calcium sensitivity activators, primary screen, biochemical, IANBD-TnC fluorescence, EC20 calcium; Troponin I, cardiac muscle (Homo sapiens) + Troponin T, cardiac muscle (Homo sapiens) + …; IANBD-labeled TnC RTF fluorescence at EC20 calcium; 0% EC20 calcium, 100% full calcium; activation, % at 7.2 µM; actives 0.24% (n = 340,000); AID 493008, 2010;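 active = activation above the mean over all tested compounds plus 3 SD, cut at about 30% in these data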;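 note: rise in fluorescence read as greater calcium sensitivity of cardiac thin filaments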
# Keap1-Nrf2 PPI: Keap1-Nrf2 protein-protein interaction inhibitors, primary screen, biochemical, fluorescence polarization, single point | Kelch-like ECH-associated protein 1 (Homo sapiens), Q14145 | Keap1 Kelch-Nrf2 peptide fluorescence polarization, 1536-well | inhibition, % at 9.4 µM | actives 0.15% (n = 340,000) | AID 504523, 2011; in the data active = inhibition above about 12%;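 note: human Keap1 Kelch domain with fluorescein labeled Nrf2 9mer peptide probe; 0% = neutral control wells and 100% = peptide positive control; higher means more block of Keap1 binding to Nrf2 peptide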
# Target sequence (Q14145 whole entry, looked up, the tested form may be a part): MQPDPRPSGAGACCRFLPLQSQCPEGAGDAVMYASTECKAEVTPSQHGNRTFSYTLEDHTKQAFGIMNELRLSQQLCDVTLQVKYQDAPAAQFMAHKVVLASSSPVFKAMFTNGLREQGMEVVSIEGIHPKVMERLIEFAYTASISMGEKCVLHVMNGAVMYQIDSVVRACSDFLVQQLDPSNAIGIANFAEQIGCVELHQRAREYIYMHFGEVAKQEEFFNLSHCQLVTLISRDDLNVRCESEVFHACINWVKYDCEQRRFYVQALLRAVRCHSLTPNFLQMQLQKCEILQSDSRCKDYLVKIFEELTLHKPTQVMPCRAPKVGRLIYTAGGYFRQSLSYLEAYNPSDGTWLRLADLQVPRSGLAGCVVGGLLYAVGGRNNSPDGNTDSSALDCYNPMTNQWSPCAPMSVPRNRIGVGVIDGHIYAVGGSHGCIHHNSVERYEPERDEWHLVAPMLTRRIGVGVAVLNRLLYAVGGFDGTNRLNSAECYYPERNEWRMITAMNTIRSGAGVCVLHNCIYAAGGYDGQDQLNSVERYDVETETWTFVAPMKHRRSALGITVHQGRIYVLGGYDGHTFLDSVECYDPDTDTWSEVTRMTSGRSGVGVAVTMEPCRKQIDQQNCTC
# Numbers without * were called inactive; / = no result given; + = active, no number.
SMILES,LANA DNA inh,LANA-H2A inh,E coli Lon inh,RTF Ca sens inh,RTF Ca sens act,Keap1-Nrf2 PPI
Cn1ncc([N+](=O)[O-])c1C(=O)Nc1ccccc1C(=O)O,-0.5,3.8,-2.7,-2.1,-3.2,3.1
CCOc1ccc(N(CC(=O)Nc2ccc(C)cc2)S(=O)(=O)c2c(C)[nH]c(=O)[nH]c2=O)cc1,-1.8,2.5,-4.5,-11.4,-4.1,-0.2
CC(C)(C)N1C(=O)Cc2c1nc(N)c1c(N)nc(N3CCCCC3CO)c(C#N)c21 (stereo unspecified),0.5,-3.3,49.7*,4.7,6.5,-13.3
COc1cc2c(cc1NC(=O)COC(=O)[C@@H](NC(=O)c1ccccc1)C(C)C)oc1ccccc12,1.4,25.3*,0.4,7.0,4.7,-1.4
Cc1ccc(/C=N/NC(=O)NC23CC4CC(CC(C4)C2)C3)o1,-0.5,-1.2,-5.3,-8.8,-1.9,-0.2
CC(=O)Nc1ccc2nc(NC(=O)c3ccc([N+](=O)[O-])s3)sc2c1,/,30.4*,/,/,/,/
CCCCn1c(N)c(N(CCOC)C(=O)COC(=O)C(C)(C)Oc2ccc(Cl)cc2)c(=O)[nH]c1=O,2.0,-1.6,12.8,-13.9,-6.2,-0.6
O=C(Nc1cccc(Cl)c1)c1ccc(S(=O)(=O)NCC2CCCO2)cc1 (stereo unspecified),-1.0,-1.8,-4.3,-6.5,5.3,-0.5
O=C1CC2(CCN(C(=O)c3cccc(Br)c3)CC2)Oc2ccccc21,-2.8,18.5*,4.8,3.8,6.7,-2.3
CCCn1c(O)c(N=NC(=O)CNC(=O)/C=C/c2ccc(OC)cc2)c2ccccc21,0.2,2.1,0.2,2.7,-4.1,-4.1
O=C(CCN1CCCCC1)NNC(=O)C12CC3CC(CC(C3)C1)C2,-1.2,-1.6,6.3,-1.2,-0.2,-5.1
O=C(c1coc(=O)c(Br)c1)N1CCCc2ccccc21,76.9*,-0.6,-1.7,1.1,2.3,-0.7
COc1ccc(OC)c2cc3ccccc3cc12,38.6,/,42.9,-18.8,8.9,24.6*
CC(=O)c1cccc(OC(=O)C2=CC=CN3CCS(=O)(=O)N=C23)c1,-2.1,46.9*,1.8,-3.6,-6.4,-4.5
Cc1cccc(Cn2c(N3CCN(C)CC3)nc3c2c(=O)n(C)c(=O)n3C)c1,-2.4,-3.3,-1.1,-4.1,0.9,5.2
CCCc1cc(=O)[nH]c(SCC(=O)N2CCc3ccccc3C2)n1,-1.9,+,1.7,-0.8,2.6,4.7
Cc1cc(CNC(=O)[C@H]2C[C@@H]2[C@H](NP(=O)(c2ccccc2)c2ccccc2)c2ccccc2)nn1C,/,24.2*,/,/,/,/
CCCCCC(=O)Nc1cc(S(=O)(=O)N2CCCCC2)ccc1N1CCOCC1,0.0,-1.0,1.4,-8.6,-2.3,-1.1
COc1ccc(-c2nc(-c3ccc(C(=O)O)cc3)no2)cc1,1.7,2.0,-2.0,-14.1,8.5,-1.2
O=C(O)[C@H](Cc1ccccc1)NC(=O)C(c1ccccc1)(c1ccccc1)c1ccccc1,1.9,-2.0,-12.6,-6.9,-2.5,0.9
Cc1ccc(C2C(C#N)=C(N)SC(N)=C2C#N)c(C)c1,-3.5,-14.2,-420.6,-123.6,80.5*,-24.4
O=C(CCOc1ccccc1)Nc1ccc([N+](=O)[O-])cc1,0.1,14.6*,9.0,-7.1,0.3,-4.4
Nc1cc(N)nc(SCC(=O)Nc2ccccc2N2CCOCC2)n1,0.6,14.5*,-8.9,1.1,3.1,-0.3
CC1=CC2=C(OC1N(C)C)c1cccc3cccc(c13)C2=O (stereo unspecified),3.4,7.4,64.1*,-16.7,6.6,0.9
Nc1c(Cl)cc(-c2csc(N3CCCC3c3nc4cc(Cl)c(N5CCCCC5)cc4n3CCOCCO)n2)cc1Cl (stereo unspecified),2.2,1.6,-4.8,-0.3,2.4,-7.8
OC(C#CCN1CCCCCC1)(c1ccccc1)c1cccnc1 (stereo unspecified),6.5,14.8*,-7.0,-1.2,12.4,-0.6
